From PubChem BioAssay (NCATS)
Where “and” joins values, the source holds several entries; their conditions need not be identical. Equal values may be shown once. Inconclusive results are not listed. A call without a number means that no potency is given here. Where a structure was tested more than once in an assay, its records may differ in their call. A number with no mark means an inactive call. Calls of active or inactive are those of the source. Calls come from the whole dose curve; as a rule, active = well fitted curve in the direction sought with a large enough effect; inconclusive = small, poorly fitted or top-dose-only effect, or another doubt; inactive = no such curve, though single readings can be large; an effect the other way counts as inactive or inconclusive.

Experiments:
[1] = system: CRL-7250; experiment: Cytotoxic Profiling of Annotated Libraries Using Quantitative High-Throughput Screening (AID 1296008); conditions: Five cell lines viability, CellTiter-Glo ATP luminescence, 48-72 h; max response: hits give low values; note: nearly all actives have a fitted effect of over 60% in size; note: potency is the fitted concentration of half-maximal effect
Outline: (§1)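 Compounds were pin-transferred onto cells and incubated 48 or 72 hr at 37 degree Celsius, 95% humidity. CellTiter-Glo was added, plates sat 10 min at room temperature, then ATP-coupled luminescence was imaged as the viability read-out.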

[2] = system: HEK293; experiment: as above; conditions: Five cell lines viability, CellTiter-Glo ATP luminescence, 48-72 h; max response: hits give low values
Outline: as §1

[3] = system: HaCat; experiment: as above; conditions: Five cell lines viability, CellTiter-Glo ATP luminescence, 48-72 h; max response: hits give low values
Outline: as §1

[4] = system: KB-3-1; experiment: as above; conditions: Five cell lines viability, CellTiter-Glo ATP luminescence, 48-72 h; max response: hits give low values
Outline: as §1

[5] = system: NIH3T3; experiment: as above; conditions: Five cell lines viability, CellTiter-Glo ATP luminescence, 48-72 h; max response: hits give low values
Outline: as §1

[6] = system: HEK293T; experiment: qHTS assay to identify novel small-molecules to repurpose for Merkel cell carcinoma treatment (AID 1296009); conditions: MCC and control cell lines, CellTiter-Glo viability, 72 h; at 44.8 µM (top of the series) unless noted; note: nearly all actives have a fitted effect of over 60% in size; note: potency is the fitted concentration of half-maximal effect
Outline: (§2)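 Cells exposed to NPC (8-point) and MIPE (11-point) compound dilutions for 72 hr at 37 degree celsius; viability read by CellTiter-Glo luminescence, normalized to no-cell and DMSO in-plate controls.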

[7] = system: MCC-13; experiment: as above; conditions: MCC and control cell lines, CellTiter-Glo viability, 72 h; series mostly up to 46 µM
Outline: as §2

[8] = system: MCC-26; experiment: as above; conditions: MCC and control cell lines, CellTiter-Glo viability, 72 h; series mostly up to 46 µM
Outline: as §2

[9] = system: MKL-1; experiment: as above; conditions: MCC and control cell lines, CellTiter-Glo viability, 72 h; series mostly up to 46 µM
Outline: as §2

[10] = system: MKL-2; experiment: as above; conditions: MCC and control cell lines, CellTiter-Glo viability, 72 h; series mostly up to 46 µM
Outline: as §2

[11] = system: C33A; experiment: Primary qHTS to identify gynecologic anti-cancer compounds using libraries of approved drugs and bioactive compounds (AID 1345084); conditions: Gynecologic cancer cell panel viability, ATPlite luminescence, 48 h; series mostly up to 57.5 µM; note: nearly all actives have a fitted effect of over 55% in size
Outline: (§3)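 In this quantitative HTS, cell killing is estimated from loss of ATP-dependent luciferase light. Cells see five compound concentrations over a 48 h exposure.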

[12] = system: CASKI; experiment: as above; conditions: Gynecologic cancer cell panel viability, ATPlite luminescence, 48 h; series mostly up to 57.5 µM
Outline: as §3

[13] = system: Es-2; experiment: as above; conditions: Gynecologic cancer cell panel viability, ATPlite luminescence, 48 h; series mostly up to 57.5 µM
Outline: as §3

[14] = system: HeLa; experiment: as above; conditions: Gynecologic cancer cell panel viability, ATPlite luminescence, 48 h; series mostly up to 57.5 µM
Outline: as §3

[15] = system: Hek293T; experiment: as above; conditions: Gynecologic cancer cell panel viability, ATPlite luminescence, 48 h, control line for the selectivity index; series mostly up to 57.5 µM
Outline: as §3

[16] = system: HACAT; experiment: qHTS assay to identify novel small-molecules to repurpose for Merkel cell carcinoma treatment (AID 1296009); conditions: MCC and control cell lines, CellTiter-Glo viability, 72 h; series mostly up to 44.8 µM; note: nearly all actives have a fitted effect of over 60% in size; note: potency is the fitted concentration of half-maximal effect
Outline: as §2

[17] = system: WaGa; experiment: as above; conditions: MCC and control cell lines, CellTiter-Glo viability, 72 h; series mostly up to 46 µM
Outline: as §2

[18] = system: CAOV3; experiment: Primary qHTS to identify gynecologic anti-cancer compounds using libraries of approved drugs and bioactive compounds (AID 1345084); conditions: Gynecologic cancer cell panel viability, ATPlite luminescence, 48 h; series mostly up to 57.5 µM; note: nearly all actives have a fitted effect of over 55% in size
Outline: as §3

[19] = system: NIH3T3; experiment: qHTS assay to identify novel small-molecules to repurpose for Merkel cell carcinoma treatment (AID 1296009); conditions: MCC and control cell lines, CellTiter-Glo viability, 72 h; at 44.8 µM (top of the series) unless noted; note: nearly all actives have a fitted effect of over 60% in size; note: potency is the fitted concentration of half-maximal effect
Outline: as §2

[20] = system: UISO; experiment: as above; conditions: MCC and control cell lines, CellTiter-Glo viability, 72 h; series mostly up to 46 µM
Outline: as §2

Cc1ccc2nc(NC(=O)CSc3nc4c(c(=O)n3-c3ccccc3)SCC4)sc2c1
Potency [1]: 13.2 µM (active)
max response [1]: 3.83%
outcome [2]: inactive
max response [3]: 3.94%
Potency [4]: 9.35 µM (active)
max response [4]: -10.5%
max response [5]: -19.8%
outcome [6]: inactive
Potency [7]: inactive
Potency [8]: inactive
Potency [9]: inactive
Potency [10]: inactive
Potency [11]: inactive
Potency [12]: inactive
Potency [13]: inactive
Potency [14]: inactive
Potency [15]: inactive

Cc1c(C)n(Cc2ccc(-c3ccccc3C(=O)O)cc2)c2ccc(C(=O)N[C@@H](C)c3ccc([N+](=O)[O-])cc3)cc12
max response [1]: 0.704%
outcome [1]: inactive
max response [2]: -2.51%
outcome [2]: inactive
max response [3]: -4.97%
outcome [3]: inactive
max response [4]: 0.427% and 0.798%
max response [5]: -3.87% and -3.64%
Potency [16]: inactive
outcome [6]: inactive
Potency [7]: inactive
Potency [9]: 0.372 µM (active)
Potency [10]: 0.332 µM (active)
Potency [17]: 0.469 µM (active)
Potency [11]: inactive
Potency [18]: inactive
Potency [12]: inactive
Potency [13]: inactive
Potency [14]: inactive
Potency [15]: inactive

Cc1ccc(NC(=O)C2(c3ccc4c(c3)OC(F)(F)O4)CC2)nc1-c1cccc(C(=O)O)c1
Potency [1]: 0.187 µM (active)
max response [1]: -5.91%
Potency [2]: 0.0372 µM (active)
outcome [2]: inactive
Potency [3]: 0.418 µM (active)
max response [3]: -0.152%
Potency [4]: 0.0526 µM (active)
outcome [4]: inactive
Potency [5]: 93.5 nM (active)
outcome [5]: inactive
outcome [6]: inactive
Potency [7]: 1.18 µM (active)
Potency [8]: 0.833 µM (active)
Potency [10]: 0.0264 µM (active)
outcome [19]: inactive
Potency [11]: inactive
Potency [18]: inactive
Potency [12]: inactive
Potency [13]: inactive
Potency [14]: inactive
Potency [15]: inactive

CC1(O)CC(c2nc(-c3ccc4ccc(-c5ccccc5)nc4c3)c3c(N)nccn23)C1 (stereo unspecified)
Potency [1]: 11.8 µM (active)
max response [1]: -9.35%
Potency [2]: 4.69 µM (active)
max response [3]: -1.26%
outcome [3]: inactive
Potency [5]: 16600 nM (active)
Potency [16]: inactive
Potency [7]: inactive
Potency [8]: inactive
Potency [20]: 0.662 µM (active)
Potency [11]: inactive
Potency [12]: inactive
Potency [13]: inactive
Potency [15]: inactive

CCCCCCCCCC(=O)N[C@@H](Cc1c[nH]c2ccccc12)C(=O)N[C@H](CC(N)=O)C(=O)N[C@@H](CC(=O)O)C(=O)N[C@@H]1C(=O)NCC(=O)N[C@@H](CCCN)C(=O)N[C@@H](CC(=O)O)C(=O)N[C@H](C)C(=O)N[C@@H](CC(=O)O)C(=O)NCC(=O)N[C@H](CO)C(=O)N[C@@H]([C@@H](C)CC(=O)O)C(=O)N[C@@H](CC(=O)c2ccccc2N)C(=O)O[C@@H]1C
outcome [1]: inactive
max response [2]: 3.78%
outcome [2]: inactive
max response [3]: -26.3%
outcome [3]: inactive
outcome [4]: inactive
max response [5]: -13.2%
outcome [5]: inactive
Potency [16]: inactive
outcome [6]: inactive
Potency [7]: inactive
Potency [8]: inactive
Potency [9]: inactive
Potency [10]: inactive
outcome [19]: inactive
Potency [20]: inactive
Potency [17]: inactive
Potency [11]: inactive
Potency [18]: inactive
Potency [12]: inactive
Potency [13]: inactive
Potency [14]: inactive
Potency [15]: inactive

NC(=O)c1c(OCc2c(F)cc(Br)cc2F)nsc1NC(=O)NCCCCN1CCCC1
Potency [1]: 4.69 µM (active) and 8.2 µM (active)
Potency [2]: 14.8 µM (active)
Potency [3]: 26.4 µM (active)
outcome [3]: inactive
Potency [4]: 9.35 µM (active)
Potency [5]: 235 nM (active) and 2.06 µM (active)
Potency [16]: inactive
Potency [9]: inactive
Potency [10]: inactive
Potency [11]: inactive
Potency [13]: inactive
Potency [14]: inactive
Potency [15]: inactive

CNC(=O)c1ccc(-c2cnc3ncc(Cc4ccc5ncccc5c4)n3n2)cc1F
max response [1]: -2.64%
outcome [1]: inactive
outcome [2]: inactive
max response [3]: -3.74% and -10.2%
max response [4]: 3.93% and 3.42%
max response [5]: -7.6% and -25.4%
outcome [6]: inactive
Potency [7]: inactive
Potency [8]: inactive
Potency [9]: inactive
Potency [10]: inactive
Potency [20]: inactive
Potency [17]: inactive
Potency [11]: inactive
Potency [18]: inactive
Potency [12]: inactive
Potency [13]: inactive
Potency [14]: inactive
Potency [15]: inactive

O=C(c1cncc(Br)c1)N1CCC(N2CCCC2)CC1
max response [1]: -7.35%
outcome [1]: inactive
max response [3]: 2.29% and 3.12%
max response [4]: 1.64%
outcome [4]: inactive
max response [5]: 4.3% and 2.16%
Potency [7]: inactive
Potency [9]: inactive
Potency [10]: inactive
Potency [20]: inactive
Potency [17]: inactive
Potency [11]: inactive
Potency [18]: inactive
Potency [12]: inactive
Potency [13]: inactive
Potency [14]: inactive
Potency [15]: inactive

N#CCNC(=O)c1ccc(-c2ccnc(Nc3ccc(N4CCOCC4)cc3)n2)cc1
Potency [1]: 7.43 µM (active) and 6.51 µM (active)
Potency [2]: 18.7 µM (active) and 23.1 µM (active)
Potency [3]: 13 µM (active)
max response [3]: -43.7%
Potency [4]: 11.8 µM (active) and 18.4 µM (active)
Potency [5]: 5.26 µM (active) and 4.11 µM (active)
Potency [20]: 14.8 µM (active)
Potency [11]: inactive
Potency [12]: inactive
Potency [14]: inactive

O=C(CCCCCCC(=O)Nc1ccc([C@H]2O[C@@H](CSc3nc(-c4ccccc4)c(-c4ccccc4)o3)C[C@@H](c3ccc(CO)cc3)O2)cc1)NO
Potency [1]: 18.7 µM (active)
max response [1]: -17.1%
Potency [2]: 14.8 µM (active) and 18.4 µM (active)
Potency [3]: 20.9 µM (active)
outcome [3]: inactive
Potency [4]: 11.8 µM (active)
max response [5]: -17.5%
Potency [16]: inactive
Potency [8]: 23.5 µM (active)
Potency [9]: 8.33 µM (active)
Potency [10]: 8.33 µM (active)
Potency [17]: 7.43 µM (active)
Potency [18]: inactive
Potency [12]: inactive
Potency [13]: inactive
Potency [14]: inactive
Potency [15]: inactive
